Laboratory results reported in ChEMBL document CHEMBL2218924, “A broad activity screen in support of a chemogenomic map for kinase signalling research and drug discovery” (Biochem J, 2013).

Experiments:
[1] = molecular target: SRSF protein kinase 1 (Homo sapiens) (UniProt Q96SB4); conditions: at 1 µM
[2] = molecular target: SRSF protein kinase 1 (Homo sapiens) (UniProt Q96SB4); conditions: at 10 µM
[3] = molecular target: SRSF protein kinase 2 (Homo sapiens) (UniProt P78362); conditions: at 1 µM
[4] = molecular target: Serine/threonine-protein kinase PLK2 (Homo sapiens) (UniProt Q9NYY3); conditions: at 1 µM
[5] = molecular target: Serine/threonine-protein kinase PLK2 (Homo sapiens) (UniProt Q9NYY3); conditions: at 10 µM
[6] = molecular target: Tyrosine-protein kinase SYK (Homo sapiens) (UniProt P43405); conditions: at 1 µM
[7] = molecular target: Tyrosine-protein kinase SYK (Homo sapiens) (UniProt P43405); conditions: at 10 µM
[8] = molecular target: T1, Serine/threonine-protein kinase TAO1 (Homo sapiens) (UniProt Q7L7X3); conditions: at 1 µM
T1 sequence (whole entry): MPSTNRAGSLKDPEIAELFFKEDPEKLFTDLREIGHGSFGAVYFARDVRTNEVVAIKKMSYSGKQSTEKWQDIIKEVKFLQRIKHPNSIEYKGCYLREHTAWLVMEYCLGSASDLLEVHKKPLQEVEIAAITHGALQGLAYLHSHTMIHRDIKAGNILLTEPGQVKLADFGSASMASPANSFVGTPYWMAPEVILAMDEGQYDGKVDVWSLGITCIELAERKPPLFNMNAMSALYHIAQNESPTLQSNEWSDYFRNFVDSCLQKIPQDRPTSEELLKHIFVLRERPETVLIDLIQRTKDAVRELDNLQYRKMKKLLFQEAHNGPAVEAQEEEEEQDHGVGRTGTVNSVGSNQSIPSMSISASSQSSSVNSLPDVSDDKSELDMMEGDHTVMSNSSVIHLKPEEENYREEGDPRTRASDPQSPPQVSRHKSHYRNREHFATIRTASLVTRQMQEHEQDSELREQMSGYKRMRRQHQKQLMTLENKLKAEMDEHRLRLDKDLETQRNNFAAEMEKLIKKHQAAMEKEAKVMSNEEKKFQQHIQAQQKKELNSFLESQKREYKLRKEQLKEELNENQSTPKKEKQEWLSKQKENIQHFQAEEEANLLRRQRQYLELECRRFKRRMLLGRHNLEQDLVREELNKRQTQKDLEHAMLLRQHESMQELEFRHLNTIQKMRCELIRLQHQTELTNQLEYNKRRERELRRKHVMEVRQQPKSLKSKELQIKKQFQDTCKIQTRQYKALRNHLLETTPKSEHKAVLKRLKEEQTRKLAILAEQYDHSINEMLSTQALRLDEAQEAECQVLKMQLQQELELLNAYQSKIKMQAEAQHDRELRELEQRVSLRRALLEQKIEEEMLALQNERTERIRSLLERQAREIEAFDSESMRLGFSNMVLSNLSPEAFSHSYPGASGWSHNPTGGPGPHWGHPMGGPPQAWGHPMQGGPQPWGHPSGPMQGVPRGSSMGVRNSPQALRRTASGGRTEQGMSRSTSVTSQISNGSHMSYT

[9] = molecular target: T1, Serine/threonine-protein kinase TAO1 (Homo sapiens); conditions: at 10 µM
[10] = molecular target: T2, Serine/threonine-protein kinase TAO2 (Homo sapiens) (UniProt Q9UL54); conditions: at 1 µM
T2 sequence (whole entry): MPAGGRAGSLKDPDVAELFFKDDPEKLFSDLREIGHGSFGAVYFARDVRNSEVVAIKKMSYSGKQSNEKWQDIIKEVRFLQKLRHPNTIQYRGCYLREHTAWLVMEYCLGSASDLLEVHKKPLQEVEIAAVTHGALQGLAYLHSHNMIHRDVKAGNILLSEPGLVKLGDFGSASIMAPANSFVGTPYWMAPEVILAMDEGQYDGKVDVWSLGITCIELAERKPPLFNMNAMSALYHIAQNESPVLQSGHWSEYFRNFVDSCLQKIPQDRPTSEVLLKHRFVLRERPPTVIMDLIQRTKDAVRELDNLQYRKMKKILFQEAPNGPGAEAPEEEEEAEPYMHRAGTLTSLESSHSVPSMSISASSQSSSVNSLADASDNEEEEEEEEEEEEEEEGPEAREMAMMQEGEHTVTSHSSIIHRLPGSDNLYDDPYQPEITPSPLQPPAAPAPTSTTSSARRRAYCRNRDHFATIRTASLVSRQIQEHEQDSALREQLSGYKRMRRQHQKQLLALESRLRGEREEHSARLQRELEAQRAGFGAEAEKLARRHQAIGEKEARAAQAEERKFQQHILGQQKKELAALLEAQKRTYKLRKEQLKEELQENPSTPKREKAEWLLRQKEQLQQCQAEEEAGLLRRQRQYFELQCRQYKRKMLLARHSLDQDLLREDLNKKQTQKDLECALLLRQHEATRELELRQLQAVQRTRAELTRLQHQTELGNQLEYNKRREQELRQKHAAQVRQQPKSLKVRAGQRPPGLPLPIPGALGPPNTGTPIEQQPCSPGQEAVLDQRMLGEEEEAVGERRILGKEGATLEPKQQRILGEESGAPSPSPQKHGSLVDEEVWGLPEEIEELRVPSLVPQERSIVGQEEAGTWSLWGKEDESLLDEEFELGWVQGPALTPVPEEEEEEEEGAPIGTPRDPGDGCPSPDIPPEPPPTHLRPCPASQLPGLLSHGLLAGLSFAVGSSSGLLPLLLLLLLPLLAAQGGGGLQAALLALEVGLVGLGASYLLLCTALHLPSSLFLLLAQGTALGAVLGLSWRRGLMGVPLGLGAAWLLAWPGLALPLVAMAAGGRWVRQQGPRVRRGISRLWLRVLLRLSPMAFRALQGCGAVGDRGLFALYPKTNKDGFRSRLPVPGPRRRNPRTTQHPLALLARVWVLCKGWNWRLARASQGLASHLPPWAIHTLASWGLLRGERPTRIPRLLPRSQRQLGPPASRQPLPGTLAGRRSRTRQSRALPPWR

[11] = molecular target: T2, Serine/threonine-protein kinase TAO2 (Homo sapiens); conditions: at 10 µM
[12] = molecular target: T3, Serine/threonine-protein kinase TAO3 (Homo sapiens) (UniProt Q9H2K8); conditions: at 1 µM
T3 sequence (whole entry): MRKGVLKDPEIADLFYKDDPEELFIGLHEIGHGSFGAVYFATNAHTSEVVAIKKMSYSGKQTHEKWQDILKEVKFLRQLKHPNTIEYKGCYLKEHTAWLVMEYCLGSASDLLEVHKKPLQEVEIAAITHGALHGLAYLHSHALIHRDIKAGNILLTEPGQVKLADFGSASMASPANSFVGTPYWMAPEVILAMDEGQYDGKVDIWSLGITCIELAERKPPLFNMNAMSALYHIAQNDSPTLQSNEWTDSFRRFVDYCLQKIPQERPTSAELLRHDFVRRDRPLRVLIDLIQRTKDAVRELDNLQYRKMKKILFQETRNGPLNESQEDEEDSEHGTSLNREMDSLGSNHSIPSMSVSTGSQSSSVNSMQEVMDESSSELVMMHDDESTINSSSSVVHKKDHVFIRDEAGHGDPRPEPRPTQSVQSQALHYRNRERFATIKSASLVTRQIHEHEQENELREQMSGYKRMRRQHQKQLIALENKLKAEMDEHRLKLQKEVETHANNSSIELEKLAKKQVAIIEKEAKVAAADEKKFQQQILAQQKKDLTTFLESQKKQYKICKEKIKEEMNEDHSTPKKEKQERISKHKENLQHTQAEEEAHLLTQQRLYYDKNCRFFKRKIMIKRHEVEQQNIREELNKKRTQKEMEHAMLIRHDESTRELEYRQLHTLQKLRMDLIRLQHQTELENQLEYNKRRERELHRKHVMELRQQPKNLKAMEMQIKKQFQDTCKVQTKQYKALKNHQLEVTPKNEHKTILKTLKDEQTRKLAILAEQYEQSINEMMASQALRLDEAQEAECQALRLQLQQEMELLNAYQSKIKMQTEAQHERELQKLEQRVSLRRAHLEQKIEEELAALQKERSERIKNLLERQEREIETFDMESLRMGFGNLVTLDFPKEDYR

[13] = molecular target: SRSF protein kinase 2 (Homo sapiens) (UniProt P78362); conditions: at 10 µM
[14] = molecular target: Serine/threonine-protein kinase 33 (Homo sapiens) (UniProt Q9BYT3); conditions: at 1 µM
[15] = molecular target: Serine/threonine-protein kinase 33 (Homo sapiens) (UniProt Q9BYT3); conditions: at 10 µM
[16] = molecular target: T4, Mitogen-activated protein kinase kinase kinase 7 (Homo sapiens) (UniProt O43318); conditions: at 1 µM
T4 sequence (whole entry): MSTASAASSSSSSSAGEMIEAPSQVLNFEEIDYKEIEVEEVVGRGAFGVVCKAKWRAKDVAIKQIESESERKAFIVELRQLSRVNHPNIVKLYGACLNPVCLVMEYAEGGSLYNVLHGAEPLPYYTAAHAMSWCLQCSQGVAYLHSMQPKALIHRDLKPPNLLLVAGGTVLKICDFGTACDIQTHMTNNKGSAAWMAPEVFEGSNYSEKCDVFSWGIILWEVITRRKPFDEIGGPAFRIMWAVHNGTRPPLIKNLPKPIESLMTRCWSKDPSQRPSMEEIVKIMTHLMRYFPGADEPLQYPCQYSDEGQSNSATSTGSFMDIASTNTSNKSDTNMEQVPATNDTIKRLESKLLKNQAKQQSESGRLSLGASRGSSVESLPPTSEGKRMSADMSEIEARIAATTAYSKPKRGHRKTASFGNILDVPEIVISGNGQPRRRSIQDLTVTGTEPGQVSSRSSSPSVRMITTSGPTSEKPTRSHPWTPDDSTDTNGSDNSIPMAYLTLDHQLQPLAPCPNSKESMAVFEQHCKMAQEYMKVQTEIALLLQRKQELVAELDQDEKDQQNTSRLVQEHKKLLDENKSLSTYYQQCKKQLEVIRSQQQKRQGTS

[17] = molecular target: T4, Mitogen-activated protein kinase kinase kinase 7 (Homo sapiens); conditions: at 10 µM
[18] = molecular target: T3, Serine/threonine-protein kinase TAO3 (Homo sapiens); conditions: at 10 µM
[19] = molecular target: T5, Serine/threonine-protein kinase TBK1 (Homo sapiens) (UniProt Q9UHD2); conditions: at 1 µM
T5 sequence (whole entry): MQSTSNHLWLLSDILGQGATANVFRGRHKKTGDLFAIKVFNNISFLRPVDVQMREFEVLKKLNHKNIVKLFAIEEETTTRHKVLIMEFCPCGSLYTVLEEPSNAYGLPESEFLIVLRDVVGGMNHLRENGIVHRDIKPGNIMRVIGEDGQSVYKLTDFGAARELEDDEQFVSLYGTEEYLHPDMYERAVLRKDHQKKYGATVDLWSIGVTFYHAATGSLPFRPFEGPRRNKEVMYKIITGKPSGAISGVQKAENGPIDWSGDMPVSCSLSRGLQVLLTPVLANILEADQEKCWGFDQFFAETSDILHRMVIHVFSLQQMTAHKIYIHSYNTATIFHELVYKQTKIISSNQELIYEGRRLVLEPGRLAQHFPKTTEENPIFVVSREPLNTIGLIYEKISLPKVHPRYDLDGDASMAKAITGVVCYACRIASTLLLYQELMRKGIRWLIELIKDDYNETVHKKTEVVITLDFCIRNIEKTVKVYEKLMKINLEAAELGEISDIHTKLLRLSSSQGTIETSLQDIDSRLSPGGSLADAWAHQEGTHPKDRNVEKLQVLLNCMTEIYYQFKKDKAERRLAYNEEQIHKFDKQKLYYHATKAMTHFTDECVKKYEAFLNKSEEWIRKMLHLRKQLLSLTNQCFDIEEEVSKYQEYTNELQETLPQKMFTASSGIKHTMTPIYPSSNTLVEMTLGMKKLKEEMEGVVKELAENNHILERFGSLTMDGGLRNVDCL

Chain of SRSF protein kinase 1 (Homo sapiens) (Q96SB4 whole entry): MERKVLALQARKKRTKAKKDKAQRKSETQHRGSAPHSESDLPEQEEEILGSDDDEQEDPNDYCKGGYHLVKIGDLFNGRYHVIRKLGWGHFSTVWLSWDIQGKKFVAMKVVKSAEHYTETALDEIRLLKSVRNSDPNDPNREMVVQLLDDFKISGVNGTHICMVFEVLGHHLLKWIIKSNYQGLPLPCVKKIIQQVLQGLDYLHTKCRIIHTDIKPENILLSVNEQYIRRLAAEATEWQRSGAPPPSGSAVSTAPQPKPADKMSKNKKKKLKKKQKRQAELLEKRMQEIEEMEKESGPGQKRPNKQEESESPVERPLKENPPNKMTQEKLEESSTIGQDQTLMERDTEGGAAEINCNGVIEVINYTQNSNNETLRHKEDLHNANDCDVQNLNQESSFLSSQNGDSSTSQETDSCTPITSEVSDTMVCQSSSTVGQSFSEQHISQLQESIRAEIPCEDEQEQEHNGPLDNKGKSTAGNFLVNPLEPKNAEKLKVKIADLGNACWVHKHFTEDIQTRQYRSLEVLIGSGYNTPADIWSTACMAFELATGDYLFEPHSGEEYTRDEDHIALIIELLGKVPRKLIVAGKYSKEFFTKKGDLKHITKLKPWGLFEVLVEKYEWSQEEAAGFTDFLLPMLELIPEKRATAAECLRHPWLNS
Chain of SRSF protein kinase 2 (Homo sapiens) (P78362 whole entry, looked up): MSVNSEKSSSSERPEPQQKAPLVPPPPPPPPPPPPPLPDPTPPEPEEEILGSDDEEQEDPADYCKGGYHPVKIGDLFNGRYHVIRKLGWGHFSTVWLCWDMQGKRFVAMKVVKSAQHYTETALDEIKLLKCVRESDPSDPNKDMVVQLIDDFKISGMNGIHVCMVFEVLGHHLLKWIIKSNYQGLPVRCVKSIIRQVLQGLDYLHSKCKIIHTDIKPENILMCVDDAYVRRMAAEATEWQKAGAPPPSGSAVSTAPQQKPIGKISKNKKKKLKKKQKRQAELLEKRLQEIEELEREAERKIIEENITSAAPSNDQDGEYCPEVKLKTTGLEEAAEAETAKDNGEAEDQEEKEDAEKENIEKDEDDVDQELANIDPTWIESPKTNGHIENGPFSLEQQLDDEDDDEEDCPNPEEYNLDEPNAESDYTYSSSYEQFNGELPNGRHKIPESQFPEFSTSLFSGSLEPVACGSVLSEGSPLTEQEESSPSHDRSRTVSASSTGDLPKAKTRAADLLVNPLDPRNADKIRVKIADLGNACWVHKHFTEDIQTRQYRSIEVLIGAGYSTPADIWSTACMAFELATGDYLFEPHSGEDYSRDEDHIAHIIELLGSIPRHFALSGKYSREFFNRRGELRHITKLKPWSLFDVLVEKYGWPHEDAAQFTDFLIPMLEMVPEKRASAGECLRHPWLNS
Chain of Serine/threonine-protein kinase PLK2 (Homo sapiens) (Q9NYY3 whole entry, looked up): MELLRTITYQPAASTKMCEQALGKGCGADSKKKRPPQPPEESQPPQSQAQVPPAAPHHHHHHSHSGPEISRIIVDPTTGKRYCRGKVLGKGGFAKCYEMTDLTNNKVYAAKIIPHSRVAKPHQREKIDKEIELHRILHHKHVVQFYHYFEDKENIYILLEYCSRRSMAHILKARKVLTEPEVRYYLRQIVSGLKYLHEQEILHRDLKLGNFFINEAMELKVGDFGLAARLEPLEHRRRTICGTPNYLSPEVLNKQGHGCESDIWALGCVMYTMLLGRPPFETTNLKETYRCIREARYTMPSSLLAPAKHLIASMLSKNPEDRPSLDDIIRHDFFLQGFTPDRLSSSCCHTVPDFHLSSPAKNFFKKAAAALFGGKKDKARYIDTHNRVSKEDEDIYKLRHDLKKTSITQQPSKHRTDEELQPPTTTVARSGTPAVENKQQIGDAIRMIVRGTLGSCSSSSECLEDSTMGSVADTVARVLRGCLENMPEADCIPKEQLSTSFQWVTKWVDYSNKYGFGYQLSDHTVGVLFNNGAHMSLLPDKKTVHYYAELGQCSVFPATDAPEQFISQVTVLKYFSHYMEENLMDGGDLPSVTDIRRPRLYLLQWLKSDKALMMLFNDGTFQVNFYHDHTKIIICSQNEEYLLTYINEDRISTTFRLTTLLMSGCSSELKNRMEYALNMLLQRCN
Chain of Serine/threonine-protein kinase 33 (Homo sapiens) (Q9BYT3 whole entry, looked up): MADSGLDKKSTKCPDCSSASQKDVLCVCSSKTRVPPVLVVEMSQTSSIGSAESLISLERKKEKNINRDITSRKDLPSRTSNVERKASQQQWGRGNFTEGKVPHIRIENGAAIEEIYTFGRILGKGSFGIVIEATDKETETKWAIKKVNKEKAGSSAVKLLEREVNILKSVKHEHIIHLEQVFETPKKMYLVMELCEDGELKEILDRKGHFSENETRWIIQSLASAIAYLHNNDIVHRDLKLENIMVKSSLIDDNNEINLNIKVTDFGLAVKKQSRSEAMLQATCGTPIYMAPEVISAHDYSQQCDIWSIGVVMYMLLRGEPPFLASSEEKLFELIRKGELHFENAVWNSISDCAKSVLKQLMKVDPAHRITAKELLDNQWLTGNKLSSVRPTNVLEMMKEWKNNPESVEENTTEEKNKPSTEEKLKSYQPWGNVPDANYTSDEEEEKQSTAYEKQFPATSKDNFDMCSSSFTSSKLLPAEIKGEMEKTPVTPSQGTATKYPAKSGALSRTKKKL

Row | Structure (SMILES) | residual activity [1] | residual activity [2] | residual activity [3] | residual activity [4] | residual activity [5] | residual activity [6] | residual activity [7] | residual activity [8] | residual activity [9] | residual activity [10] | residual activity [11] | residual activity [12] | residual activity [13] | residual activity [14] | residual activity [15] | residual activity [16] | residual activity [17] | residual activity [18] | residual activity [19]
1 | COc1cc2ncnc(Nc3cccc(Cl)c3)c2cc1OC | 101% | 108% | 104% | 109% | 82% | 121% | 71% | 102% | 76% | 113% | 86% | 102% | – | – | – | – | – | – | –
2 | CN(C)S(=O)(=O)c1ccc2c(c1)/C(=C/c1cc3c([nH]1)CCCC3)C(=O)N2 | 20% | 8% | 34% | – | – | 97% | 96% | 37% | 56% | 93% | 87% | 89% | 14% | 85% | 93% | 100% | 92% | 73% | 74%
